# Measured values from PubChem BioAssay.
# Values without a mark were called inactive. How the calls were made is not given here.
# Molecular target: Pantothenate synthetase (Mycobacterium tuberculosis (strain ATCC 25618 / H37Rv)) (UniProt P9WIL5)
# Assay: Recombinant Mtb pantothenate synthetase (PanC) inhibitors, coupled enzyme, confirmatory (AID 375);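 further: 0% = full reaction with vehicle and 100% = no enzyme background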
# Conditions: coupled enzyme assay; at 10 µM, stronger effect = higher value
# Chain of Pantothenate synthetase (Mycobacterium tuberculosis (strain ATCC 25618 / H37Rv)) (P9WIL5 whole entry, looked up): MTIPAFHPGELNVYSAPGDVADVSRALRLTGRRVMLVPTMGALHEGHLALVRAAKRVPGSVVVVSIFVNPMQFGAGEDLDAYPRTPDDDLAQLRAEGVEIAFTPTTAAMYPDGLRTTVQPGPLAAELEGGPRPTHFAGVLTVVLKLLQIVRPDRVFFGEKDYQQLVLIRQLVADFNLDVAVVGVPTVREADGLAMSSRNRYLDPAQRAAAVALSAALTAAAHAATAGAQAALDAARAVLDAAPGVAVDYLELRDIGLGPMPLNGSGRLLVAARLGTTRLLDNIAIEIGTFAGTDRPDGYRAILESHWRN
row,Structure (SMILES),inhibition
1,COC(=O)C1CCN(C(=O)CN2C(=O)NC(CCc3ccccc3)C2=O)CC1 (configuration not stated),0%
2,CCCSc1nnc(-c2ccccc2NC(=O)CC)c(=O)[nH]1,0%
3,Cc1c(/C(O)=C2/C(=O)C(=O)N(CCN3CCOCC3)C2c2cccs2)cnn1-c1ccccc1 (configuration not stated),8%
4,Oc1ccc(Cl)cc1-c1cc(-c2ccccc2)n[nH]1,0%
5,CCOc1cc(C)c(Cl)cc1S(=O)(=O)N(C)C,5%
6,CCOC(=O)C1CCCN(CCC(C)c2ccccc2)C1 (configuration not stated),1%
7,Cc1ccc(NC(=O)CSc2nnc(NC(=O)CN3CCOCC3)s2)cc1,5%
8,Cc1c(Cl)cccc1NC(=O)CCN1CCCCC1,0%
9,O=S(=O)(Nc1ccc2c(c1)OCO2)c1ccc(Br)s1,0%
10,O=C(CSCc1cccc(F)c1)N1CCN(c2ccccc2)CC1,4%
11,O=C(Nc1ccc2[nH]c3c(c2c1)CCCC3)c1ccco1,0%
12,CCOC(=O)c1sc(NC(=O)CSc2ncn(-c3ccccc3)n2)nc1C,3%
13,Cc1ccc(S(=O)(=O)NC(C(=O)OCC(=O)NC2CCS(=O)(=O)C2)C(C)C)cc1 (configuration not stated),0%
14,C=CCn1cnc2c(c1=O)c1nc3ccccc3nc1n2-c1ccc(C)cc1,0%
15,COCCOc1nc2ccccc2nc1C,0%
16,CC(=O)OCC(=O)[C@@]1(O)[C@H](C)C[C@H]2[C@@H]3CCC4=CC(=O)C=C[C@]4(C)[C@@]3(F)[C@@H](O)C[C@@]21C,4%
17,O=C(NCC1CCCO1)C1CCN(S(=O)(=O)c2cccc3cccnc23)CC1 (configuration not stated),0%
18,O=C(Cn1cnc2c(nnn2Cc2ccccc2)c1=O)c1ccc(Cl)cc1,5%
19,CCOc1ccc(N(CC(=O)OC)S(=O)(=O)c2ccc(OC)c(OC)c2)cc1,0%
20,Cc1csc2nc(CSc3nc4ccccc4o3)c(Br)n12,0%
21,CCN(Cc1nc2ccccc2c(=O)[nH]1)Cc1nc2cc(OC)c(OC)cc2c(=O)[nH]1,0%
22,Cc1ccc(C(C(=O)NC2CCCCC2)N(C(=O)c2csnn2)C2CCCC2)o1 (configuration not stated),0%
